Measured values published in PubChem BioAssay AID624312 (National Center for Advancing Translational Sciences (NCATS), 2012).
Records with an inconclusive call do not appear. Unmarked numbers belong to inactive results. Active and inactive are the calls of the source. Calls follow the shape of the dose curve; as a rule, active = well fitted inhibition curve with a large enough effect; inconclusive = small, poorly fitted or top-dose-only effect; inactive = no such curve, though single readings can be large or run the other way.

Each molecule was assayed against Peptidyl-prolyl cis-trans isomerase NIMA-interacting 1 (Homo sapiens) (UniProt Q13526) (assay: qHTS Assay to Find Inhibitors of Pin1: Hit Validation using Tamra Binding). Settings: Pin1 Tamra-peptide displacement, fluorescence polarization, 10 min; series mostly up to 57.5 µM; activity change, negative = inhibition: at the top concentration.
Chain of Peptidyl-prolyl cis-trans isomerase NIMA-interacting 1 (Homo sapiens) (Q13526 whole entry, looked up, the tested form may be a part): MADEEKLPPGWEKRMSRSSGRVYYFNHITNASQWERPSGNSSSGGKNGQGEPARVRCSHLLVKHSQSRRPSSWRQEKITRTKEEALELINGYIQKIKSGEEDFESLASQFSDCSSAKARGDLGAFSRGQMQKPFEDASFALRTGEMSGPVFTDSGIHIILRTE
From the text: The unique chemical properties of Pro allow for the adoption of two completely distinct amide bond conformations (cis and trans). Peptidyl-prolyl cis/trans isomerases (PPIases) are evolutionary conserved enzymes that catalyze cis/trans isomerization of peptidyl-prolyl peptide bonds. Distinct from all other PPIases such as cyclophilins and FK506-binding proteins (FKBPs), Pin1 binds a subset of phos.Ser/Thr-Pro-containing proteins using its protein-targeting WW domain and isomerizes only specific phos.Ser/Thr-Pro bonds, which cannot be effectively catalyzed by other known PPIases. Pin1-catalyzed conformational regulation can control a spectrum of activities of many key regulators in diverse cellular processes such as cell growth, genotoxic and other stress responses, immune response, germ cell development, neuronal differentiation and survival. Pin1 has emerged as a novel molecular timer that modulates its multiple targets at various steps of a given cellular process to synergistically control the amplitude and duration of a cellular response or process. Importantly, Pin1 is tightly regulated by multiple levels and its deregulation has an important role in a growing number of pathological conditions, including cancer, Alzheimer's disease, aging, asthma and microbial infection, providing a potentially new therapeutic option. The goal of this screen is to find small-molecule inhibitors of Pin1 using a fluorescence polarization competition assay.In the primary screen, a HiFluor-488-labeled peptide binds to the active site of Pin1 and can be displaced by compounds. Compounds were screened as a concentration-titration series that ranged from 57 uM to 0.7 nM. To validate the hits using a different read-out, this Tamra binding assays was used against all the hits identified from the primary screen. NIH Molecular Libraries Probe Production Network [MLPCN] NIH Chemical Genomics Center [NCGC] MLPCN Grant: R03 DA031663 PI Name: Dr. Kun Ping Lu, Beth Israel Deaconess Medical Center
Briefly, 2 uL of Pin1 (all columns but column 3, which just receives buffer and serves as negative control) are dispensed into Greiner black solid bottom 1536-well assay plates. Compounds are then transferred via Kalypsys pin tool equipped with 1536-pin array (10 nl slotted pins, V&P Scientific, San Diego, CA). Following addition of compound, 2 uL of Tamra-probe in buffer (all columns) is added to initiate the binding reaction. The plates are then incubated at room temperature for 10 minutes. Finally, plates are transferred to a ViewLux high-throughput CCD imager (PerkinElmer), wherein end-point measurements of fluorescence polarization are acquired. All reagents are diluted in an assay buffer consisting of 10 mM Hepes, 10 mM NaCl, 1 mM DTT, 1% glycerol and 0.01% Tween-20.
With `O=S(=O)(Nc1cc(Sc2ncn[nH]2)c(O)c2ccccc12)c1ccccc1` the “activity change, negative = inhibition” value was 0.852%.
In the case of `CCCCCC(=O)Nc1cc(S(=O)(=O)O)cc2cc(S(=O)(=O)O)cc(O)c12`, the Potency is reported as 2.39 µM (active).
With `Nc1ccc2cccc(O)c2c1` the Potency was 26.9 µM (active).
With `O=S(=O)(O)c1cc(O)c2cc(Nc3ccccc3)ccc2c1` the Potency was 12 µM (active).
With `O=S(=O)(O)c1ccc(O)c2cc(Nc3ccccc3)ccc12` the Potency was 3.01 µM (active).
For `COc1ccccc1Nc1ccc2c(O)cc(S(=O)(=O)O)cc2c1`, the Potency was 7.57 µM (active).
`Cc1ccc2nc(-c3ccc(N=Nc4cc(S(=O)(=O)O)c5ccccc5c4O)cc3)sc2c1S(=O)(=O)O` was tested, and the “activity change, negative = inhibition” value was 282%.
For `CC(=O)Nc1ccc(Nc2c3c4c(cccc4n(C)c2=O)C(=O)c2ccccc2-3)cc1`, the “activity change, negative = inhibition” value was -17.4%.
With `COc1ccc(S(=O)(=O)Nc2cc(Sc3ncn[nH]3)c(O)c3ccccc23)cc1` the “activity change, negative = inhibition” value was -5.86%.
